Common to all, as to conditions: mRNA level, 48 h; actives raise or lower the signal
Read-out in test [1]: Peroxisomal acyl-coenzyme A oxidase 1 (ACOX1) gene, ACOX1 (gene 51)
Kind of test: LTEA_HepaRG_ACOX1: Life Technologies and Expression Analysis (LTEA) Assay for Peroxisomal acyl-coenzyme A oxidase 1 (ACOX1) gene using HepaRG (AID 2283467). Summed up: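 Measured by qRT-PCR against three housekeeping genes: ACOX1 transcript change in human HepaRG cells after 48 h dosing. Concentrations ran up to 100 uM in half-log steps. Curves were fitted bidirectionally relative to 0.5% DMSO.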

Read-out in test [2]: Alkaline Phosphatase, Placental (ALPP) gene, ALPP (gene 250)
Kind of test: LTEA_HepaRG_ALPP: Life Technologies and Expression Analysis (LTEA) Assay for Alkaline Phosphatase, Placental (ALPP) gene using HepaRG (AID 2283468).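 On AC50: differentiated human HepaRG liver cells in serum-free induction medium.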 Summed up: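 qRT-PCR readout of ALPP mRNA (Fluidigm TaqMan), normalized to ACTB/GAPDH/POLR2A, after 48 h chemical exposure of HepaRG cells; 8-point half-log series, top 100 uM, 0.5% DMSO vehicle. Bidirectional curve fit versus DMSO baseline.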

Read-out in test [3]: Bcl-2 (BAD) gene, BAD (gene 572)
The experiment in a line: LTEA_HepaRG_BAD: Life Technologies and Expression Analysis (LTEA) Assay for Bcl-2 (BAD) gene using HepaRG (AID 2283469). Summed up: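 BAD transcript change, measured by qRT-PCR against three housekeeping genes and fitted in both directions relative to 0.5% DMSO, after 48 h chemical treatment of human HepaRG liver cells at concentrations up to 100 uM.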

Read-out in test [4]: Bcl-2 (BAX) gene, BAX (gene 581)
Kind of test: LTEA_HepaRG_BAX: Life Technologies and Expression Analysis (LTEA) Assay for Bcl-2 (BAX) gene using HepaRG (AID 2283470). Summed up: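 HepaRG (human liver), 48 h exposure, duplicate wells. 8-pt curve, half-log from 100 uM, 0.5% DMSO. BAX transcript by TaqMan qRT-PCR; ACTB/GAPDH/POLR2A normalization; gain or loss vs DMSO baseline.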

Read-out in test [5]: adenosine kinase (ADK) gene, ADK (gene 132)
Kind of test: LTEA_HepaRG_ADK: Life Technologies and Expression Analysis (LTEA) Assay for adenosine kinase (ADK) gene using HepaRG (AID 2283471). Summed up:
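Read-out is ADK transcript level measured by qRT-PCR and normalised to three housekeeping genes. Cells are human HepaRG, dosed for 48 h at up to 100 uM in 0.5% DMSO. Gain or loss of signal is fitted against DMSO controls.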

Read-out in test [6]: Alpha-fetoprotein (AFP) gene, AFP (gene 174)
The experiment in a line: LTEA_HepaRG_AFP: Life Technologies and Expression Analysis (LTEA) Assay for Alpha-fetoprotein (AFP) gene using HepaRG (AID 2283472). Summed up:
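HepaRG, single lot; 48 h post-plating -> serum-free induction medium; cpd 8-pt, 100 uM top, half-log, 0.5% DMSO, duplicate, 48 h. RNA -> qRT-PCR AFP, norm ACTB/GAPDH/POLR2A. Bidirectional fit vs DMSO.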

Read-out in the next test: BCL2L11 (gene 10018)
The experiment in a line: LTEA_HepaRG_BCL2L11: Life Technologies and Expression Analysis (LTEA) Assay for Bcl-2 (BCL2L11) gene using HepaRG (AID 2283473). Summed up:
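HepaRG, 48 h exposure, 8-pt half-log series from 100 uM in 0.5% DMSO, duplicates; qRT-PCR (Fluidigm TaqMan) for BCL2L11, housekeeping-normalized; bidirectional curve fit relative to DMSO baseline.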

Read-out in test [7]: Apolipoprotein A-V (APOA5) gene, APOA5 (gene 116519)
The experiment in a line: LTEA_HepaRG_APOA5: Life Technologies and Expression Analysis (LTEA) Assay for Apolipoprotein A-V (APOA5) gene using HepaRG (AID 2283474). Summed up:
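HepaRG, 48 h chemical exposure in serum-free induction medium, 8-pt half-log series (top 100 uM), 0.5% DMSO vehicle, duplicates. Readout: APOA5 mRNA by qRT-PCR, housekeeping-normalized; bidirectional fit vs DMSO baseline.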

Read-out in test [8]: Apoptosis regulator Bcl-2 (Homo sapiens) (UniProt P10415)
Kind of test: LTEA_HepaRG_BCL2: Life Technologies and Expression Analysis (LTEA) Assay for Bcl-2 gene using HepaRG (AID 2283475). Summed up:
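HepaRG, plated 48 h then switched to serum-free induction medium; dosed 48 h, 8 conc. (max 100 uM, half-log steps), duplicate, 0.5% DMSO. Lysis in RLT, RNA isolated, TaqMan qRT-PCR for BCL2; ACTB/GAPDH/POLR2A normalisation; bidirectional fit vs DMSO.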

Read-out in test [9]: Bcl-2 (BID) gene, BID (gene 637)
The experiment in a line: LTEA_HepaRG_BID: Life Technologies and Expression Analysis (LTEA) Assay for Bcl-2 (BID) gene using HepaRG (AID 2283476). Summed up: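 Transcript levels of BID, measured by qRT-PCR and normalized to three housekeeping genes, were fitted bidirectionally against DMSO controls. Cells were HepaRG, dosed 48 h at up to 100 uM.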

Read-out in a further test: Caspase-3 (Homo sapiens) (UniProt P42574)
The experiment in a line: LTEA_HepaRG_CASP3: Life Technologies and Expression Analysis (LTEA) Assay for cysteine-aspartic acid protease (CASP3) using HepaRG (AID 2283477). Summed up:
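HepaRG, 48 h exposure, 8 conc. (top 100 uM, half-log steps, duplicate), 0.5% DMSO vehicle; qRT-PCR of CASP3 transcript, housekeeping-normalised (ACTB/GAPDH/POLR2A); bidirectional curve fit vs DMSO baseline.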

Read-out in test [10]: Cytochrome P450 (CYP24A1), CYP24A1 (gene 1591)
The experiment in a line: LTEA_HepaRG_CYP24A1: Life Technologies and Expression Analysis (LTEA) Assay for Cytochrome P450 (CYP24A1) using HepaRG (AID 2283478). Summed up:
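qRT-PCR read-out: CYP24A1 transcript levels normalized to three housekeeping genes, bidirectional curve fits against 0.5% DMSO baseline. Human HepaRG cells treated 48 h with chemicals at eight concentrations from 100 uM in half-log steps.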

Read-out in test [11]: cysteine-aspartic acid protease (CASP8), CASP8 (gene 841)
Kind of test: LTEA_HepaRG_CASP8: Life Technologies and Expression Analysis (LTEA) Assay for cysteine-aspartic acid protease (CASP8) using HepaRG (AID 2283480). Summed up: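 HepaRG, 48 h exposure, duplicate wells; 8 conc, half-log from 100 uM, 0.5% DMSO. Serum-free induction medium. CASP8 mRNA by TaqMan qRT-PCR, norm. ACTB/GAPDH/POLR2A; gain/loss fitted vs DMSO.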

Read-out in test [12]: Cytochrome P450 2C19 (Homo sapiens) (UniProt P33261)
Kind of test: LTEA_HepaRG_CYP2C19: Life Technologies and Expression Analysis (LTEA) Assay for CYP2C19 using HepaRG (AID 2283482). Summed up: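 HepaRG, 48 h chemical exposure, 8-pt half-log series from 100 uM in 0.5% DMSO, duplicates. Readout: CYP2C19 mRNA by TaqMan qRT-PCR, housekeeping-normalized. Bidirectional fit vs DMSO baseline; phenobarbital 1mM as induction control.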

Read-out in another test: CYP2C8 (gene 1558)
The experiment in a line: LTEA_HepaRG_CYP2C8: Life Technologies and Expression Analysis (LTEA) Assay for CYP2C8 using HepaRG (AID 2283483). Summed up:
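CYP2C8 mRNA induction or loss, by qRT-PCR normalized to ACTB/GAPDH/POLR2A, is read in HepaRG cells after 48 h treatment. Concentrations run from 100 uM down in half-log dilutions, with 0.5% DMSO as vehicle and baseline.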

Read-out in a further test: CYP2C9 (gene 1559)
The experiment in a line: LTEA_HepaRG_CYP2C9: Life Technologies and Expression Analysis (LTEA) Assay for CYP2C9 using HepaRG (AID 2283484). Summed up: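 Cells plated 48 h, switched to serum-free induction medium, then treated in duplicate for 48 h at eight concentrations (max 100 uM, 0.5% DMSO). RNA then analysed by qRT-PCR for CYP2C9; curves fitted in both directions relative to DMSO.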

Read-out in a further test: CYP2E1 (gene 1571)
Kind of test: LTEA_HepaRG_CYP2E1: Life Technologies and Expression Analysis (LTEA) Assay for CYP2E1 using HepaRG (AID 2283485). Summed up:
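Human liver line HepaRG, plated 48 h, then serum-free induction medium + chemical x 48 h; 8-pt CRC from 100 uM, half-log, 0.5% DMSO, n=2. Readout: CYP2E1 mRNA qRT-PCR vs ACTB/GAPDH/POLR2A; bidirectional fit vs DMSO.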

Read-out in the next test: CYP4A11 (gene 1579)
Kind of test: LTEA_HepaRG_CYP4A11: Life Technologies and Expression Analysis (LTEA) Assay for CYP4A11 using HepaRG (AID 2283486). Summed up: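 CYP4A11 transcript levels were quantified by TaqMan qRT-PCR after HepaRG human liver cells were treated for 48 hours with test chemicals (top 100 uM, half-log dilutions, 0.5% DMSO). Gain or loss of signal was fitted relative to DMSO.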

Each structure is given as a SMILES string. The source made the active and inactive calls. How the source made its calls: active means hit-call score of the fitted dose curve at least 0.9, where 1 is the maximum; inactive means score below 0.9.

Sequence of Caspase-3 (Homo sapiens) (P42574 whole entry, looked up): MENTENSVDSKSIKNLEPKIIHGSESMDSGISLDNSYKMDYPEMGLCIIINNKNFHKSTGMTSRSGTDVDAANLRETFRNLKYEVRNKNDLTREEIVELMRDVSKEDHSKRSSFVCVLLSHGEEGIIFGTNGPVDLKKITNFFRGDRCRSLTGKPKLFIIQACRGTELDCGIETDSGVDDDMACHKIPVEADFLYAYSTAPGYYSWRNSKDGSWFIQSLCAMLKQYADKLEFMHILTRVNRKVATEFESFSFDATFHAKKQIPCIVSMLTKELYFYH
Sequence of Apoptosis regulator Bcl-2 (Homo sapiens) (P10415 whole entry, looked up): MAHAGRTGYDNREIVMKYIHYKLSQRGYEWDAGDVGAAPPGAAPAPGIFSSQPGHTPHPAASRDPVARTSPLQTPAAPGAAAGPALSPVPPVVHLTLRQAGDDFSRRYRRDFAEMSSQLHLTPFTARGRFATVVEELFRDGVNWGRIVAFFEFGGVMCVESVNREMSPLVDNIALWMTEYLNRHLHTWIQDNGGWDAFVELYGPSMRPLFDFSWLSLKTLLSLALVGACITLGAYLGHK
Sequence of Cytochrome P450 2C19 (Homo sapiens) (P33261 whole entry, looked up): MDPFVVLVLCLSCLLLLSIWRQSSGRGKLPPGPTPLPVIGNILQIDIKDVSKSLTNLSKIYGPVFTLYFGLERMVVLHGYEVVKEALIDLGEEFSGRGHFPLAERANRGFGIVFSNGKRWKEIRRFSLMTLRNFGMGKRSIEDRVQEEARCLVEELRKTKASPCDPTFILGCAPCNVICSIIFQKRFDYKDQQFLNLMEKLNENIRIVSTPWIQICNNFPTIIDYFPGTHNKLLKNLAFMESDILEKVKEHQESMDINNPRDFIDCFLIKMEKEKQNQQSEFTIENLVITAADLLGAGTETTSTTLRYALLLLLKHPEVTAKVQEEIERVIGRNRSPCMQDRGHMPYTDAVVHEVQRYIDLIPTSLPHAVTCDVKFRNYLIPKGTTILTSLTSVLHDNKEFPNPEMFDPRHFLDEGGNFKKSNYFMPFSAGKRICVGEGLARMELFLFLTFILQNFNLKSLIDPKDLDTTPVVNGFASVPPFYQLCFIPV

In the case of `CCCCOC(=O)CCCCC(=O)OCCCC`, the compound was called inactive in [1], in test [2], in test [3], in test [4], in [5] and in test [6]. Also, the outcome (with BCL2L11 (gene 10018); in test [7]; in test [8]; in [9]; with Caspase-3 (Homo sapiens); in test [10]) was inactive. The outcome (in test [11]; in test [12]; in the test with CYP2C8 (gene 1558); in the test with CYP2C9 (gene 1559); with CYP2E1 (gene 1571); with CYP4A11 (gene 1579)) was inactive.
Usually AC50 stands for the midpoint of the concentration-response curve, whichever way the signal moves. For the compound `Nc1nc(Cl)nc2c1ncn2[C@H]1C[C@H](O)[C@@H](CO)O1`, the AC50 is 4130 nM (active) in test [1]; 415 nM (active) in test [4]; 1050 nM (active) in test [5]; 1720 nM (active) in test [6]; 1120 nM (active) in test [7]; 2050 nM (active) in [12]. Further, the AC50 in the test with CYP2C8 (gene 1558) was 1000 nM (active); in the test with CYP2C9 (gene 1559), 1070 nM (active); with CYP2E1 (gene 1571), 879 nM (active); with CYP4A11 (gene 1579), 1410 nM (active). Further, the compound was called inactive (in test [2]; in [3]; with BCL2L11 (gene 10018); in test [8]; in test [9]; in the test with Caspase-3 (Homo sapiens)). Besides, the compound was called inactive in [10] and in test [11].
Turning to `CC(C)NCC(O)c1ccc(O)c(O)c1` (configuration not stated), the AC50 in [1] was 224 nM (active); in [2], 92.7 nM (active); in [6] it was 261 nM (active); in test [8] it was 239 nM (active); in the test with CYP2C9 (gene 1559), 175 nM (active); with CYP2E1 (gene 1571) it was 304 nM (active). Also, the outcome (in [3]; in test [4]; in test [5]; with BCL2L11 (gene 10018); in test [7]; with Caspase-3 (Homo sapiens)) was inactive. In addition, the result (in [10]; in test [11]; with CYP2C8 (gene 1558); in the test with CYP4A11 (gene 1579)) was inactive.

These data come from PubChem BioAssay (EPA / NIEHS).
